Source: PubChem BioAssay
Active and inactive are the calls of the source.

Tests used:
[1] = binders of probe aFSTL3 on microarray, primary screen, stem cell growth factor project, biochemical, small-molecule microarray, fluorescence 635/667 (AID 1064); details: higher = more signal;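 further: measures binding of the biotinylated anti-FSTL3 antibody to printed compounds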
[2] = binders from COS7 lysate, DM2A8 probe, primary screen, torsin A project, cell lysate, small-molecule microarray, fluorescence 635/667 (AID 1065); details: higher = more signal, COS7 lysate expressing mutant human TOR1A
[3] = binders of probe aFGF2 on microarray, primary screen, stem cell growth factor project, biochemical, small-molecule microarray, fluorescence 635/667 (AID 1067); details: higher = more signal;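 further: measures binding of biotinylated aFGF2 protein to printed compounds on slides; z-score merges feature fluorescence and signal-to-noise across triplicate slides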
[4] = binders of probe aFGF10 on microarray, primary screen, stem cell growth factor project, biochemical, small-molecule microarray, fluorescence 635/667 (AID 1071); details: higher = more signal;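 further: score merges 667 nm spot intensity and signal to noise from triplicate slides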
[5] = molecular target: Neurogenic locus notch homolog protein 2 (Homo sapiens) (UniProt Q04721); assay: Notch2 binders on small-molecule microarrays, primary screen, biochemical, small-molecule microarray, 635 nm fluorescence, stem cell growth factors (AID 1073); details: Notch2 binding, higher = more signal
[6] = molecular target: Pro-neuregulin-1, membrane-bound isoform (Homo sapiens) (UniProt Q02297); assay: NRG1 binders on small-molecule microarrays, primary screen, psychiatric disease protein project, biochemical, small-molecule microarray, fluorescence 635/667 (AID 1075); details: NRG1 binding, 635 nm fluorescence, higher = more signal;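 further: score combines 667 nm spot fluorescence with signal to noise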
[7] = tested on: Neuregulin-1 EGF-like domain; assay: binders of neuregulin-1 EGF-like domain, primary screen, biochemical, small-molecule microarray, 635 nm fluorescence (AID 1081); details: small-molecule microarray binding, higher = more signal;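 further: binding of the protein to compounds printed on small-molecule microarray slides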
[8] = FRG1 promoter luciferase signal modulators, primary screen, FRG1 inhibition for FSHD, cell-based, C2C12 myotubes, firefly/Renilla luciferase, luminescence (AID 1084); details: higher = more signal, called active from +8 up or from −8 down
[9] = binders of probe aFST on microarray, primary screen, stem cell growth factor project, biochemical, small-molecule microarray, fluorescence 635/667 (AID 1086); details: higher = more signal;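 further: score merges 667 nm fluorescence with signal-to-noise of each printed compound spot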
[10] = binders of probe aHhip on microarray, primary screen, stem cell growth factor project, biochemical, small-molecule microarray, fluorescence 635/667 (AID 1087); details: higher = more signal;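 further: score merges spot fluorescence at 667nm with spot signal to noise ratio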
[11] = tested on: PRMT1 (protein arginine N-methyltransferase 1); assay: PRMT1 binders on small-molecule microarrays, primary screen, biochemical, small-molecule microarray, 635 nm fluorescence (AID 1088); details: small-molecule microarray binding, higher = more signal;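 further: binding of Prmt1 protein to compounds spotted on small-molecule microarray slides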
[12] = yeast growth modulation, basal conditions, primary screen, YJM789 clinical isolate, OD600, 24 h (AID 1089);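 further: growth of clinical yeast isolate S. cerevisiae YJM 789 seeded 1000 cells per well; test concentration not given here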; details: S. cerevisiae YJM789 growth, higher = more signal, called active from +8 up or from −8 down
[13] = fission yeast growth modulation, primary screen, strain 972, OD600, 24 h, no modulator (AID 1090);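 further: basal condition with compound alone and no growth modifier present; test concentration not given here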; details: S. pombe 972 growth, higher = more signal, called active from +8 up or from −8 down
[14] = S. cerevisiae growth modulation with rapamycin, primary screen, strain BY4716, OD600, 96 h (AID 1091); details: higher = more signal, called active from +8 up or from −8 down; further: test concentration not given here
[15] = molecular target: Torsin-1A-interacting protein 2 (Homo sapiens) (UniProt Q8NFQ8); assay: LULL1 binders on small-molecule microarray, primary screen, cell lysate, human LULL1 lysate, 635/667 nm fluorescence (AID 1092); details: hLULL1 lysate binding, 635 nm fluorescence, higher = more signal;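 further: probe is lysate of COS7 cells overexpressing human LULL1; score merges per-feature 667 nm fluorescence with signal-to-noise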
[16] = E. coli growth modulation, two-sided OD650, primary screen, E. coli filamentation project, strain DRC41, 24 h (AID 1093); details: OD650, 24 h, higher = more signal, called active from +8 up or from −8 down;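 further: MC1000 strain lacking acrAB efflux and sulA so SOS filamentation is blocked; test concentration not given here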
[17] = small-molecule microarray binders of probe aLefty2, primary screen, biochemical, biotinylated probe, 635/667 nm fluorescence (AID 1094); details: higher = more signal;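 further: score merges spot fluorescence near 667 nm with spot signal-to-noise ratio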
[18] = tested on: Noggin (protein binding on small-molecule microarray); assay: Noggin binders on small-molecule microarray, primary screen, biochemical, 635/667 nm fluorescence (AID 1095); details: 635 nm fluorescence, higher = more signal;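 further: score merges 667 nm feature fluorescence with signal to noise over triplicate slides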
[19] = molecular target: Neurogenic locus notch homolog protein 3 (Homo sapiens) (UniProt Q9UM47); assay: NOTCH3 binders on small-molecule microarray, primary screen, biochemical, 635/667 nm fluorescence (AID 1096); details: NOTCH3 binding, 635 nm fluorescence, higher = more signal
[20] = small-molecule microarray binders of probe aEGFR, primary screen, biochemical, biotinylated probe, 635/667 nm fluorescence (AID 1097); details: higher = more signal;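 further: probe is a biotinylated anti-EGFR antibody binding compounds printed on slides; score combines fluorescence near 667 nm and signal to noise of each spot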

Sequence of Torsin-1A-interacting protein 2 (Homo sapiens) (Q8NFQ8 whole entry, looked up): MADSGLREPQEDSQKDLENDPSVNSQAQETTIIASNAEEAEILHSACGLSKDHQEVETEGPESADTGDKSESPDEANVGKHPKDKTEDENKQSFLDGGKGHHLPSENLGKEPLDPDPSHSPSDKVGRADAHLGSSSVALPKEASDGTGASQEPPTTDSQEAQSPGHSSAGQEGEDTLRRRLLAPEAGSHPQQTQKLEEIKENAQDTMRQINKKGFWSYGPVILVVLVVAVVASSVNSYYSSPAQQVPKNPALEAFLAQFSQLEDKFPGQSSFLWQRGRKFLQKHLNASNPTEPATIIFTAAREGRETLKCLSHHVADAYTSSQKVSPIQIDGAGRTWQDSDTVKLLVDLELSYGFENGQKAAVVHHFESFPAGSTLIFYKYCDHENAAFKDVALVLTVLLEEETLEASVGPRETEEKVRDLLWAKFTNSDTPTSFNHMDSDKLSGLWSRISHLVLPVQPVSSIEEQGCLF
Sequence of Neurogenic locus notch homolog protein 2 (Homo sapiens) (Q04721 whole entry, looked up, canonical isoform): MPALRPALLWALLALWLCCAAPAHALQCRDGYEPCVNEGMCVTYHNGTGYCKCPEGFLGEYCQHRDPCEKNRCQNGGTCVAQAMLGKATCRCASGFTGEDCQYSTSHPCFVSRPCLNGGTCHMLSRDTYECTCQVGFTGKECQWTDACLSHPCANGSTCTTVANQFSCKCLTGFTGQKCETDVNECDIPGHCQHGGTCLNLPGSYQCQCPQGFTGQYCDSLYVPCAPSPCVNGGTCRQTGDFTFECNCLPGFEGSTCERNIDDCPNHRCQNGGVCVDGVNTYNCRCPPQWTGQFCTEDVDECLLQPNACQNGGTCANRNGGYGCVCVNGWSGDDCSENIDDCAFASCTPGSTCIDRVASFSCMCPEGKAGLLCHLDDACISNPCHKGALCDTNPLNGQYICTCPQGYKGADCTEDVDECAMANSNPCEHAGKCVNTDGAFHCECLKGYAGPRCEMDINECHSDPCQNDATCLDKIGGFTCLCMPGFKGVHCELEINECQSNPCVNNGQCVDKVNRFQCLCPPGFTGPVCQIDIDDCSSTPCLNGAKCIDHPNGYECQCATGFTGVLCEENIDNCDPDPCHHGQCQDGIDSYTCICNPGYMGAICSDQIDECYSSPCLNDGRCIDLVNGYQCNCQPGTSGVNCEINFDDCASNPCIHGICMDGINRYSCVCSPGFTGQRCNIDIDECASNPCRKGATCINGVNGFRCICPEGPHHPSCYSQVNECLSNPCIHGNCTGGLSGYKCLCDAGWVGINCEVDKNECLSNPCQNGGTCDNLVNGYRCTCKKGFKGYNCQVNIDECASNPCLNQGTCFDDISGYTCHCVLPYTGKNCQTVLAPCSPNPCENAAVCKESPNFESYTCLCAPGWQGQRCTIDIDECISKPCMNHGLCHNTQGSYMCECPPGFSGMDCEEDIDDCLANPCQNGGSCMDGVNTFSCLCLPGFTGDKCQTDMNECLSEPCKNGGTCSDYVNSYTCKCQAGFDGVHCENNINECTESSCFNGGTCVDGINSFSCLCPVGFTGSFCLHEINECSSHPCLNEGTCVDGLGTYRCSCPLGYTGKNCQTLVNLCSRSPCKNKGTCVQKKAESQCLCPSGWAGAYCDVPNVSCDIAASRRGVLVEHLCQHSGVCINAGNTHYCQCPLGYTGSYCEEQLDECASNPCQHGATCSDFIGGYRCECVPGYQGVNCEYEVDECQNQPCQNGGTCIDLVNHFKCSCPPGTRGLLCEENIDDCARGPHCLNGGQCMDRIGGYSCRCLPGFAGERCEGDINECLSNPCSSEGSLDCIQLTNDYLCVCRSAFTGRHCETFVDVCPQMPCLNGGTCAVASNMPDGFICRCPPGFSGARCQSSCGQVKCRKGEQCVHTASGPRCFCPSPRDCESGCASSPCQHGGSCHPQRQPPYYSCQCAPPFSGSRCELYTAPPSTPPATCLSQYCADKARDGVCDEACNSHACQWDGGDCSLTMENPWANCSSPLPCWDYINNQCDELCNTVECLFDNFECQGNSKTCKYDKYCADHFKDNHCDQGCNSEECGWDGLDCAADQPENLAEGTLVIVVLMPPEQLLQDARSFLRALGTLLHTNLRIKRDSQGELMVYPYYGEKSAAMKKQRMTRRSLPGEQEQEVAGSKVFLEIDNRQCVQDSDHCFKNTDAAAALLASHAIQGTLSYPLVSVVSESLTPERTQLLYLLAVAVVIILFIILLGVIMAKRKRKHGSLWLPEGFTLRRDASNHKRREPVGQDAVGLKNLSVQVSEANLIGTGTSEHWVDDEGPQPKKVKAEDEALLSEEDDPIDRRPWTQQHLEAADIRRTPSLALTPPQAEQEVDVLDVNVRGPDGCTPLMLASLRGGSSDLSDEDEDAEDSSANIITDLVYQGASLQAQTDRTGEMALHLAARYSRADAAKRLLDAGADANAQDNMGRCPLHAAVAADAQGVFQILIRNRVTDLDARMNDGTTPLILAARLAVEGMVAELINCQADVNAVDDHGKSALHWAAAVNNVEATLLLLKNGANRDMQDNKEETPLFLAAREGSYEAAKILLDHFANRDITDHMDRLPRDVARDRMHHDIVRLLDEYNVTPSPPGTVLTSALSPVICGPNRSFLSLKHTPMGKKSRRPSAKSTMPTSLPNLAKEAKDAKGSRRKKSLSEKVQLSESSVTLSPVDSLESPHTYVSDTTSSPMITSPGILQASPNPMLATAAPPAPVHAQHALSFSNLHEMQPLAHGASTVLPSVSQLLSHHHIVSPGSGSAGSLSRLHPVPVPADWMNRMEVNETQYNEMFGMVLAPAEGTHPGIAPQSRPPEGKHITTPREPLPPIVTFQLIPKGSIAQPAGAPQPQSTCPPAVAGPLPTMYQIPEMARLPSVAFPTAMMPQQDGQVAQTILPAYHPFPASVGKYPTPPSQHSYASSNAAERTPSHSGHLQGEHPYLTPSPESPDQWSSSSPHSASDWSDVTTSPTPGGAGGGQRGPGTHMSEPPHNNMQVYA
Sequence of Pro-neuregulin-1, membrane-bound isoform (Homo sapiens) (Q02297 whole entry, looked up, the tested form may be a part, canonical isoform): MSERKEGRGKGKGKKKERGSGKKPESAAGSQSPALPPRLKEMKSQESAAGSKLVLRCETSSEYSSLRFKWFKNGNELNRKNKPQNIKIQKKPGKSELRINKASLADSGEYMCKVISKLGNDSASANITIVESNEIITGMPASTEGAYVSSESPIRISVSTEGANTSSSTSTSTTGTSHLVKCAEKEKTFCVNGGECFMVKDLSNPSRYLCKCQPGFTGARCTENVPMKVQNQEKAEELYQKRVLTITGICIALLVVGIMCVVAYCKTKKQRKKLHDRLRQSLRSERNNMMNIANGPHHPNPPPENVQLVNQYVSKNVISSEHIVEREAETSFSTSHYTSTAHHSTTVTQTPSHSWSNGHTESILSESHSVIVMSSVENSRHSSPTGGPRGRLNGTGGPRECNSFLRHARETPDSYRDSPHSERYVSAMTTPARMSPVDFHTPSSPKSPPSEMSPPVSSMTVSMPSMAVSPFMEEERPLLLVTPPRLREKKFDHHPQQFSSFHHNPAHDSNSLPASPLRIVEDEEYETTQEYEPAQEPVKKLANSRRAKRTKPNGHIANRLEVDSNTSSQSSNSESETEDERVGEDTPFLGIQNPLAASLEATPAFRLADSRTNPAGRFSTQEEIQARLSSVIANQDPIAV

Row | SMILES | composite z-score [1] | composite z-score [2] | composite z-score [3] | composite z-score [4] | composite z-score [5] | composite z-score [6] | composite z-score [7] | z-score [8] | composite z-score [9] | composite z-score [10] | composite z-score [11] | z-score [12] | z-score [13] | z-score [14] | composite z-score [15] | z-score [16] | composite z-score [17] | composite z-score [18] | composite z-score [19] | composite z-score [20]
1 | Cc1ccc(S[C@]2(C(=O)NCC(F)(F)F)CC(=O)N(C3Cc4ccccc4C3)[C@@H]2c2ccc(CO)cc2I)cc1 | 1.27 | 0.0708 | -0.11 | -0.433 | -0.929 | 0.569 | 0.455 | -0.92 (inactive) | -0.265 | 0.0024 | -0.535 | 0.0775 (inactive) | -0.967 (inactive) | 1.81 (inactive) | 1.18 | -0.701 (inactive) | 0.157 | -0.883 | -1.08 | -0.255
2 | C=CCN1C(=O)[C@]2(Cc3ccccc31)N=C(c1ccc(OCCCO)cc1)O[C@@H]2c1ccccc1 | 0.5 | 0.152 | -0.062 | 0.439 | 1.6 | 0.904 | 1.2 | -2.5 (inactive) | 0.961 | 0.0854 | 1.33 | -2.2 (inactive) | -4.05 (inactive) | 0.259 (inactive) | 2.76 | -2.56 (inactive) | 0.235 | 0.555 | 0.923 | 0.0786
3 | COc1ccc([Si](C)(C)[C@H]2[C@H](CC(=O)N3CCC[C@H]3CO)O[C@@]3(C(=O)N(c4ccccc4)c4ccccc43)[C@@H]2C)cc1 | -0.371 | 0.509 | -0.17 | 0.134 | -0.568 | 0.0644 | 1.05 | -1.74 (inactive) | 0.0963 | -0.261 | 0.258 | -1.85 (inactive) | -0.841 (inactive) | -1.27 (inactive) | 0.958 | 2.45 (inactive) | -0.0651 | 0.285 | 0.125 | -0.15
4 | CCOC1=C2C(c3ccc(C)cc3)N(S(=O)(=O)c3ccc(C)cc3)CC2n2c(=O)n(-c3ccccc3)c(=O)n2C1 (stereo not given) | -0.19 | 0.475 | 0.0876 | 0.94 | 1.55 | 1.13 | 0.0031 | -3.93 (inactive) | 0.701 | -0.26 | 1.41 | -0.281 (inactive) | 0.401 (inactive) | 1.73 (inactive) | 2.89 | -0.278 (inactive) | 0.152 | 0.351 | 1.08 | 0.0201
5 | COCCn1c(C(=O)N(C)C)cc2c1C[C@H]1CN(C(=O)c3ccccc3)[C@@](Cc3ccc(F)cc3)(C(=O)OC)[C@@H]21 | 0.0407 | -0.0248 | 0.203 | 0.651 | 1.56 | 1.11 | 0.998 | 0.592 (inactive) | 0.576 | -0.0347 | 0.0294 | 0.296 (inactive) | 0.75 (inactive) | 0.247 (inactive) | 3.05 | 0.782 (inactive) | 0.214 | -0.3 | 0.328 | 0.0492
6 | COCCOC(=O)N1C(=O)[C@@]2(c3cc(C#CCC(C(=O)OC)C(=O)OC)ccc31)[C@H](c1ccc(OCCO)cc1)N1[C@H](c3ccccc3)[C@H](c3ccccc3)OC(=O)[C@H]1[C@@H]2C(=O)NC[C@H](O)c1ccccc1 | -1.25 | 0.501 | -0.0272 | 1.15 | 1.45 | 0.824 | 1.28 | -0.89 (inactive) | -0.158 | -0.521 | 1.53 | 2.11 (inactive) | 1.7 (inactive) | 7.38 (inactive) | 3.51 | 0.0053 (inactive) | -0.426 | 1.46 | 1.08 | -0.0389
7 | C[C@H]1C2[C@H](Cc3ccccc3)NC(=O)[C@]23C(=O)N[C@H](Cc2ccccc2)C(=O)N[C@H](Cc2ccccc2)C(=O)NC/C=C/CCC/C=C/C3[C@@H]2O[C@]12C (stereo not given in full) | -0.367 | 0.881 | -0.174 | 0.309 | -0.163 | 0.365 | 1.21 | 4.86 (inactive) | 0.22 | 0.154 | 0.786 | 0.524 (inactive) | -1.84 (inactive) | 0.254 (inactive) | 2.17 | 1.35 (inactive) | -0.241 | 1.58 | 0.62 | -0.152
8 | [N-]=[N+]=NCc1ccccc1C[C@]1(C(N)=O)N=C(c2ccc(OCCCO)cc2)O[C@H]1c1ccccc1N=[N+]=[N-] | 0.567 | -0.186 | -0.0085 | 0.665 | 0.997 | 1.3 | 1.12 | -1.4 (inactive) | 0.93 | 0.151 | 1.37 | 1.22 (inactive) | 1.29 (inactive) | 1.39 (inactive) | 2.84 | -0.0072 (inactive) | 0.175 | -0.433 | 0.616 | 0.268
9 | CC1CC/C=C\[C@H]2OC34C=CCN(CCN5CCOCC5)C(=O)[C@H]3N(CCCCCO)C(=O)[C@@H]4C2C(=O)O1 (stereo not given in full) | -0.0823 | -0.368 | -0.21 | -1.05 | -0.777 | -0.85 | -0.358 | 0.209 (inactive) | -0.633 | -0.216 | -0.632 | -0.631 (inactive) | -0.726 (inactive) | -0.206 (inactive) | -1.13 | -0.497 (inactive) | -0.339 | -1.02 | -1.17 | -0.158
